# Shown are actives, neighbours in structure and some others; about 3.6% of the full set was active somewhere.
# MazEF act = activators of E. coli MazEF toxin-antitoxin RNase, primary screen, biochemical, fluorescence, uHTS | Endoribonuclease toxin MazF (Escherichia coli (strain K12)), P0AE70 | actives 0.32% (n = 350,000) | activation, % at 20 µM | FAM/BHQ RNA-DNA oligo cleavage fluorescence, 5 h; in the data active = activation above about 50%
# Anthrax LF inh2 = Bacillus anthracis LF protease inhibitors, primary screen, biochemical, multiplex microsphere, MLPCN library; multiplex microsphere protease cleavage assay; inhibition, % at 10 µM; actives 0.12% (n = 360,000); AID 588501, 2011; note: plate controls were buffer without enzyme for full effect and enzyme alone for no effect
# Target sequence (P15917 whole entry, looked up): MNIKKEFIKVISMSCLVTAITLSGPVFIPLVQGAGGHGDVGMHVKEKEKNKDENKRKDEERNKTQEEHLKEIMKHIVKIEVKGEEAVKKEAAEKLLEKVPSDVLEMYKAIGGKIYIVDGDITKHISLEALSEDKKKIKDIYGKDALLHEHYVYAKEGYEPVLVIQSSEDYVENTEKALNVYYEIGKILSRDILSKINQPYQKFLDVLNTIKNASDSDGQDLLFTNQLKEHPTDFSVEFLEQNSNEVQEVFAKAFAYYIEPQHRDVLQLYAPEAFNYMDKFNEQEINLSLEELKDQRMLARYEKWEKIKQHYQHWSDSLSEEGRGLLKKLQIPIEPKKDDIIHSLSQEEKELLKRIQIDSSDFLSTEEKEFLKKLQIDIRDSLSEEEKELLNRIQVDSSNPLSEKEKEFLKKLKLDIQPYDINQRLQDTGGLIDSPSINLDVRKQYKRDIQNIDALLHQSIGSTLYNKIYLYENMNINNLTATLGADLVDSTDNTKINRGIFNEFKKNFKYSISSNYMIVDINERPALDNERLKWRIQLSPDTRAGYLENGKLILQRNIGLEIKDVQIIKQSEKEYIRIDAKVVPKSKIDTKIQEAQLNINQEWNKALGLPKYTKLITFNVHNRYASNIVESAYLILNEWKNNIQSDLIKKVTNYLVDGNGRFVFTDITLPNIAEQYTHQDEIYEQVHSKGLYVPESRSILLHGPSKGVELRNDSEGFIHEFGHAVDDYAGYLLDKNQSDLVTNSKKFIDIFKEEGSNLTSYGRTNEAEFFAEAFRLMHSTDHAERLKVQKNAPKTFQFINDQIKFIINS
# BoNT-A LC inh2 = BoNT/A light chain protease inhibitors, primary screen, biochemical, flow cytometry, MLPCN library; multiplex microsphere protease substrate cleavage; inhibition, % at 10 µM; actives 0.17% (n = 360,000); AID 588499, 2011; Botulinum neurotoxin type A light chain protease (Clostridium botulinum A str. ATCC 3502); note: plate controls were buffer without enzyme for full effect and enzyme alone for no effect
# Bead autofluor = compound fluorescence in toxin protease inhibitor counterscreen; compound autofluorescence counterscreen, microsphere flow cytometry; hits give high values; fluorescence intensity (concentration not given with the values); actives 3.1% (n = 360,000); AID 624483; in the data active = fluorescence intensity above about 16000; inconclusive = no clear call, values can overlap the other calls
# BoNT F protease = BoNT/F light chain protease inhibitors, primary screen, biochemical, flow cytometry, MLPCN library; inhibition, % at 10 µM; Multiplex microsphere protease cleavage assay; actives 0.22% (n = 360,000); AID 588497, 2011; in the data active = inhibition above about 35%, passing the limit was not always enough; inconclusive = no clear call, values can overlap the other calls; note: plate controls were buffer without enzyme for full effect and enzyme alone for no effect
# Numbers without * were called inactive; ? = inconclusive; . = no result given. Cut-off read from the data, not from the text of the source, unless noted: active = inhibition above about 30%; inconclusive = no clear call, values can overlap the other calls; inactive = below that.
SMILES,MazEF act,Anthrax LF inh2,BoNT-A LC inh2,Bead autofluor,BoNT F protease
CCOC(=O)C1=CCC(c2ccc(C#N)cc2)N(S(=O)(=O)c2ccc(C)cc2)C1 (stereo not given),.,-3,2,6358,-10
O=C(CN1CCN(Cc2ccccc2)CC1)NCC1COc2ccccc2O1 (stereo not given),0,-2,-1,23257*,-3
Cc1cc(Cl)ccc1OCC(=O)N1C(C)CCCC1C (stereo not given),-13,-7,-4,24242*,-4
Cc1onc(-c2c(F)cccc2Cl)c1C(=O)Nc1cccc2nsnc12,4,-1,1,22508*,1
Cc1cc([N+](=O)[O-])nn1Cc1c(F)c(F)c(F)c(F)c1F,2,-16,10,18842*,14
CC(=O)C(/C=N/c1cc(-c2ccc(C)cc2)nn1-c1ccccc1)=C(\C)O,2,1,0,2135,-7
CCCCn1cnc2c(oc3nc4c(cc32)CCCC4)c1=O,0,-5,2,3868,?
Cc1cccc(OC(=O)N2CCOCC2)c1,1,-3,-1,24289*,0
O=C1OCCN1C(=O)[C@H]1[C@H](c2ccc([N+](=O)[O-])cc2)C(c2ccc(F)cc2)=NN1c1ccc(Br)cc1,2,7,3,2878,3
Cc1nn(CCCC(=O)Nc2cc(Oc3ccc(F)cc3)cc([N+](=O)[O-])c2)c(C)c1[N+](=O)[O-],-7,0,0,7997,-1
Cc1ccc(C)c(NS(=O)(=O)c2ccc3oc(=O)ccc3c2)c1,13,-18,-23,3201,-23
CC(C)C1C(c2ccccc2)N(C)C(c2ccccc2)CC1(O)c1ccccc1 (stereo not given),5,0,2,21931*,1
Cc1ccc(OCC(=O)N2CCN(S(C)(=O)=O)CC2)cc1,9,-5,-1,5233,-7
CCCCC1(C)OC(=O)C(=Cc2c[nH]c3ccccc23)C(=O)O1 (stereo not given),235*,-1,-1,2681,-7
Cc1ccc(S(=O)(=O)N2CCCC2CNC(=O)C(=O)NCc2ccc3c(c2)OCO3)cc1 (stereo not given),5,-2,0,3028,-3
CCC(=O)c1cn(CC(=O)Nc2cccc(C)c2)c2ccccc12,0,23,-2,3321,-2
FC(F)(F)c1nnc2c(Sc3ccccn3)nc3ccccc3n12,5,1,1,22962*,3
COc1cccc2cc(C(=O)NC(C)C3CCCO3)c(=O)oc12 (stereo not given),1,-4,-1,16163*,-4
Cc1ccc(NC(=O)CSc2nnc(-c3ccc(S(=O)(=O)N4CCCC4)cc3)o2)cc1C,-41,0,2,21954*,2
COc1ccccc1C(=O)NCCC(=O)NCc1ccncc1,5,-2,0,3952,1
O=c1[nH]c2cc3c(cc2cc1CN(Cc1ccccc1)Cc1nnnn1Cc1ccco1)OCCO3,49,2,1,3616,0
Cc1cc(NC2CCCCC2)nc(-c2ccccc2O)n1,1,1,0,3381,-7
CCn1c(=N)n(CC(O)c2ccco2)c2ccccc21 (stereo not given),-12,-2,-11,28325*,-19
CCN(CC)CC(C)CNC(=O)C1(O)c2ccccc2NC(=O)N1c1ccc(Cl)c(Cl)c1 (stereo not given),8,0,-2,3889,26
O=S(=O)(c1ccccc1)c1cnc(-c2cccnc2)nc1-c1ccccc1,14,-1,0,22391*,-1
SMILES,MazEF act,Anthrax LF inh2,BoNT-A LC inh2,Bead autofluor,BoNT F protease
CCC(Sc1nc2sc(C(=O)OC)c(C)c2c(=O)n1N)C(=O)N(CC)CC (stereo not given),0,-6,2,21202*,1
COC(=O)/C(N=Nc1cccc(C(F)(F)F)c1)=C(\C)O,6,-2,0,2804,8
COc1ccccc1CN1C(=O)CN(C2CCCC2)C(=O)C1c1ccc(F)cc1 (stereo not given),-8,-9,?,16593*,-1
COc1ccc(NC(=S)Nc2nc(CC(=O)Nc3ccccc3OC)cs2)cc1,-1,-6,0,8941,3
CCCN(CC(=O)Nc1ccc(C(N)=O)cc1)CC(=O)Nc1ccc(F)c(F)c1F,9,1,1,3110,-2
Cc1cc(/C=N\NC(=O)CC(=O)NC2CCCCC2)c(C)n1-c1ccc(Cl)c(Cl)c1,-3,-3,-3,24080*,-4

# Bioassay records (PubChem)
